Assay results as given in the supplement of paper PMC6555819.

Assays:
Test in all cases: PBM binding z-score (relative to random genomic background probes); higher = stronger binding; sequences stand for … in GC…GCGATTGACAGCGTAGAATGAAGG
[1] = test system: PPARg:RXRa DBDmut IVT, anti-RXR (DBD mutation: RXRa K156A/R161A, NR concentration 270 nM, RXRa partner concentration 90 nM)
Summary of the method: (§1)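 Scanned fluorescence from custom Agilent 4×180K protein-binding microarrays was regression-normalized. Binding z-scores use random background probes as reference. Ligand-free nuclear receptor dimers were incubated on the arrays for 1 h and detected with antibodies against each partner (one per run).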

[2] = test system: PPARg:RXRa IVT, anti-PPARg (NR concentration 270 nM, RXRa partner concentration 90 nM)
Summary of the method: as §1

[3] = test system: PPARg DBDmut:RXRa IVT, anti-PPARg (DBD mutation: PPARg1 K132A/R137A, NR concentration 270 nM, RXRa partner concentration 90 nM)
Summary of the method: as §1

[4] = test system: PPARg DBDmut IVT, anti-PPARg (DBD mutation: PPARg1 K132A/R137A, NR concentration 270 nM)
Summary of the method: as §1

[5] = test system: PPARg homodimer (NR concentration 180 nM)
Summary of the method: as §1

[6] = test system: PXR:RXRa (NR concentration 270 nM, RXRa partner concentration 90 nM)
Summary of the method: as §1

[7] = test system: PXR homodimer (NR concentration 270 nM)
Summary of the method: as §1

[8] = test system: RARa:RXR (NR concentration 270 nM, RXRa partner concentration 90 nM)
Summary of the method: as §1

[9] = test system: RARa homodimer (NR concentration 270 nM)
Summary of the method: as §1

[10] = test system: RARb:RXRa (NR concentration 270 nM, RXRa partner concentration 90 nM)
Summary of the method: as §1

Sequence	PBM binding z-score [1]	PBM binding z-score [2]	PBM binding z-score [3]	PBM binding z-score [4]	PBM binding z-score [5]	PBM binding z-score [6]	PBM binding z-score [7]	PBM binding z-score [8]	PBM binding z-score [9]	PBM binding z-score [10]
AAAATGAGGTTATACGTAGATCAGGGAAGAAAGT	4.62	3.11	2.19	1.29	0.818	1.37	0.994	1.99	0.921	1.56
CTACCAAGGTGAACAAGGACGTTGATTACTATTC	2.52	2.17	0.0703	0.657	0.761	0.356	0.295	0.5	0.187	1.55
GCAGACAGGTGACACGCAGGTAACTCAGGGTGGC	0.596	1.21	-0.103	-0.383	-0.125	-0.218	-0.476	0.24	-0.572	0.684
CAAACTAGGTCACCGGAAGGTCAAAATCCGCATG	8.74	9.07	7.15	5.58	9.41	5.86	1.73	7.2	3.23	5.11
TCTTGTAGATCAAAGGTTATGAAAGCCGAAGCCT	2.32	3.32	0.577	0.452	1.12	1.88	0.0149	3.07	-0.114	1.79
CCTAGCATGCCAATCTGGGTCACTCAAGGCTTGA	3.67	4.84	0.133	-0.458	0.737	0.913	-0.249	1.65	-0.219	1.16
AGAATGAGGTTATACCTAGATCAGGGAAGAAAGT	2.11	2.02	1.05	0.686	0.0294	0.87	0.227	1.44	-0.0854	1.19
ACTATTAGTTGACACGAGGGCAACCGATAGGTTG	0.272	1.04	0.784	0.778	0.695	1.75	0.634	1.74	0.708	1.59
CAAACTAGGTCACGAAGGGTCAAAGTCGAATGAC	8.44	9.09	5.43	4.14	6.07	6.48	1	7.14	2.56	5.29
TCATATCGGTAAATGCTAGGTGAAAGTCCGATCT	1.8	1.17	0.763	0.728	0.249	0.387	-0.111	0.463	-0.336	0.381
CGTCCAAGGTCAGAGAGGTAAGTGAATGCCGAGT	2.46	2.1	-0.583	-0.788	1.67	2.89	1.46	3.24	0.288	4.67
AATACAGGGTCATCGTAGGCCAGAGTGCGCACAG	2.61	4.22	1.07	1.13	1.9	4.97	0.782	4.82	0.464	4.48
GCTAGCAGCCCATTTGGGTCACTCAATGACGGGC	-0.167	0.995	-0.831	-1.56	-0.798	-0.106	-0.918	0.359	-1.15	0.893
CAAACTAAGTCACAGAGGTCAAAGTCCGTGCGTA	2.87	3.84	0.32	0.368	4.44	5.86	3.71	6.39	2.59	4.05
CGTCCAAGGTCAGAGATGTCAGTGAATGCCGAGT	2.09	2.19	-0.242	-0.744	0.984	2.43	1	2.65	0.429	4.54
CAAACTAGGTTACGAAAGGTCAAAGTCGAATGAC	7.07	7.68	2.53	2.93	4.81	6.22	1.73	6.69	3.24	4.82
ATATGTAGGTTACATCCGGGTCATTAAGGCTATG	7.73	7.28	1.96	2.14	1.78	3.52	4.13	3.18	0.456	2.36
ACTAGCAGGCCAAGTTTGGGTGACTCAAACAAAG	0.661	0.765	-1.13	-1.09	-0.815	-0.475	-0.715	-0.198	-0.374	0.418
CTCGAAAGGTCGGATGAGGTGAGTATACGGATAA	0.154	0.983	0.973	-0.0346	0.968	3.55	-0.0327	2.62	0.562	3.32
GGAACGAGGGCAAAGTTGATAGGATCTGTCGACG	3.81	4.2	0.474	-0.389	0.743	1.31	0.619	1.58	0.0143	2.41
TCTAGCAGGCCTGAGGGTCACTCAAGAGGTACGG	0.475	-0.212	-2.08	-1.13	0.706	1.92	-0.465	2.85	-0.571	2.12
TGTCAAAGTTCAAAGGTAAAGTAAGTATCCACAC	0.197	4.58	1.35	1.98	3.26	5.75	3.72	5.81	1.83	5.07
CAAACTAGGTCACGAAAGGTGAAAGTCGAATGAC	8.57	8.88	1.44	1.5	3.13	4.13	0.228	4.69	1.24	4.84
TCATATAGGTAAGCAGGTGAAAGTCCGTAAGTTA	4.03	3.94	0.357	0.715	0.516	0.257	0.129	0.662	0.214	0.318
